# Test results as given in PubChem BioAssay (Tox21).
# Records with an inconclusive call do not appear. Unmarked numbers belong to inactive results. Calls of active or inactive are those of the source. The call rests on the fitted dose curve.
# Biological target: Thyrotropin receptor (Homo sapiens) (UniProt P16473)
# Assay: qHTS assay to identify small molecule agonists of the thyroid stimulating hormone receptor (TSHR) signaling pathway (AID 1224843); further: nearly all actives have a fitted effect of over 45% in size
# Conditions: TSHR-HEK293 cells, cAMP HTRF, agonist mode, 30 min; series mostly up to 92.4 µM; activation: at the top concentration
# Source text: National Center for Advancing Translational Sciences [NCATS]
# NIH Chemical Genomics Center [NCGC]
# U.S. Environmental Protection Agency [EPA]
# National Institutes of Environmental Health Sciences [NIEHS]
# National Toxicology Program [NTP]
# U.S. Food and Drug Administration [FDA]
# TSHR is the receptor for thyrotropin (thyroid stimulating hormone or TSH), a member of the glycoprotein hormone family. TSH is released by the anterior pituitary gland and is the main regulator of thyroid gland growth and development. Upon binding circulating thyrotropin, a G-protein signal cascade activates adenylyl cyclase and […] cAMP concentration is increased. cAMP is a key second messenger involved extensively in cellular signal transduction pathways associated with the majority of G-protein coupled receptors (GPCRs). The activation of these GPCRs by neurotransmitters, lipids, nucleotides, peptides and hormones results in the activation or the inhibition of plasma membrane-bound adenylate cyclase through heterotrimeric G-proteins. A cell-based TSHR assay was used to screen the Tox21 10K library for compounds that can modulate TSHR in agonist mode.
# Tox21 Assay Protocol Summary:
# TSHR-Hek293 cells were dispensed at 800 cells/4uL/well in 1536-well white plates using a Multidrop dispenser. […] The plates were incubated at room temperature for 30 min. 2.5 ul/well of cAMP-d2 and 2.5ul/well of anti-cAMP-cryptate was added respectively into the assay plates using a Flying Reagent Dispenser. After 1 hr incubation at room temperature, the fluorescence intensity in the plates was measured using an Envision plate reader. Each test compound was measured at 15 concentrations and in triplicates.
# On the % scale 0 is the no-effect control and ±100 the full control effect; potency means the concentration at half of the fitted maximal effect.
# Sequence of Thyrotropin receptor (Homo sapiens) (P16473 whole entry, looked up): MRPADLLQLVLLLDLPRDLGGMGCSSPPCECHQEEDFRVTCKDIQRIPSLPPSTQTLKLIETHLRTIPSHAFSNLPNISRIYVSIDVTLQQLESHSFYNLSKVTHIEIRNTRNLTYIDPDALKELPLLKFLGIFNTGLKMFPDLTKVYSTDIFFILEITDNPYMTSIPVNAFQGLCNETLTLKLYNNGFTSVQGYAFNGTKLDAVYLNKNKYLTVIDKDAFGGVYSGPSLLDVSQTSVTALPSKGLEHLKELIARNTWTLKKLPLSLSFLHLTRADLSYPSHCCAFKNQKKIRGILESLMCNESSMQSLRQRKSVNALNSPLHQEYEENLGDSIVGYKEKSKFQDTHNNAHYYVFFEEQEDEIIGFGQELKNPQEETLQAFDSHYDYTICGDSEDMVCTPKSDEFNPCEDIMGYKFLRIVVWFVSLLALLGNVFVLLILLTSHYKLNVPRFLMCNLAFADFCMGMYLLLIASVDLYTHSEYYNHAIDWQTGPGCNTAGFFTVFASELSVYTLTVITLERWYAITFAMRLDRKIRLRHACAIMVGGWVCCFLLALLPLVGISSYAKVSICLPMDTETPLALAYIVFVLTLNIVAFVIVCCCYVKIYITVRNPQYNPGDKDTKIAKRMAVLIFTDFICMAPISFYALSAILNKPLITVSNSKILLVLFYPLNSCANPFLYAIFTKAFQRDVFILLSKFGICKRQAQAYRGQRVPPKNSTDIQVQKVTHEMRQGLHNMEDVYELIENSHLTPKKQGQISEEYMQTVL
Structure (SMILES),activation,Potency
NC(N)=NCCC[C@H](N)C(=O)O,-0.151% [at 8.39 µM],
CCC(C)c1cc(C(C)(C)C)c(O)c(C(C)(C)C)c1 (stereo not given),-0.229%,
CC(C)=CCC/C(C)=C/CC/C(C)=C/CO,18.6%,
O=[N+]([O-])c1ccc(NCCO)c(OCCO)c1,-18.5%,
CCCCCCCCCCCc1ccccc1,0.711%,
Cc1ccc(C(=O)Oc2ccc(C(O)CNC(C)(C)C)cc2OC(=O)c2ccc(C)cc2)cc1 (stereo not given),,47.3 nM (active)
O=[N+]([O-])c1ccc2[nH]ncc2c1,-3.6%,
CCCCC(CC)COC(=O)COc1ccc(Cl)cc1Cl (stereo not given),-28.9%,
O=C(O)c1ccco1,15.2%,
Cc1ccc(N=Nc2c(O)c(C(=O)O)cc3ccccc23)c(S(=O)(=O)O)c1,-9.02% [at 42.5 µM],
CCOC(=O)c1cccnc1,4.01% [at 42.5 µM],
Nc1ccccc1S(=O)(=O)c1ccccc1,-9.69%,
O=S(c1cc(Cl)cc(Cl)c1O)c1cc(Cl)cc(Cl)c1O,1.82% [at 42.5 µM],
COc1cc2nc(N(C)CCCNC(=O)C3CCCO3)nc(N)c2cc1OC (stereo not given),-11.2% [at 42.5 µM],
NCc1ccccc1Sc1ccccc1CO,2.09% [at 42.5 µM],
CC(C)O.CC(C)O.CCOC(=O)/C=C(\C)O.CCOC(=O)/C=C(\C)O.[Ti],2.06%,
CCCCc1ncc(/C=C(\Cc2cccs2)C(=O)O)n1Cc1ccc(C(=O)O)cc1,-0.296% [at 42.5 µM],
O=C1C(O)=C(O)C(=O)C(O)=C1O,-1.09% [at 42.5 µM],
COc1cc2c(cc1OC)C(C(C(=O)N(CCc1ccc(OC)c(OC)c1OC)CCc1ccc(OC)c(OC)c1OC)c1ccccc1)=NCC2 (stereo not given),-2.25% [at 42.5 µM],
C#Cc1cccc(Nc2ncnc3cc(OCCOC)c(OCCOC)cc23)c1,-3.25% [at 42.5 µM],

Structure (SMILES),activation,Potency
O=C(O)CNCC(=O)O,4.36% [at 8.39 µM],
CCCCc1nc2cccnc2n1Cc1ccc(-c2ccccc2-c2nnn[nH]2)cc1,1.72%,
O=C(O)CC(=O)C(=O)O,-6.83%,
CCCCC/C=C\C/C=C\CCCCCCCC(=O)NC(C)c1ccccc1 (stereo not given),-14.6% [at 42.5 µM],
C[C@@H]1C[C@H]2[C@@H]3CCC4=CC(=O)C=C[C@]4(C)[C@@]3(F)[C@@H](O)C[C@]2(C)[C@@]1(O)C(=O)COC(=O)c1ccncc1,1.32% [at 42.5 µM],
CN1Cc2cc(C(=O)N3CCC(C4CCNCC4)CC3)ccc2NC(CC(=O)O)C1=O (stereo not given),-5.1% [at 42.5 µM],
CCCCO,3.14%,
Brc1c2ccccc2cc2ccccc12,-15.6%,
CC1OC(=O)C(C)OC1=O (stereo not given),0.261%,
C/C=C/C(=O)CC,-10.5% [at 19 µM],
CCOCC(O)COc1ccc(NC(=O)CC[S+](C)C)cc1 (stereo not given),0.278% [at 42.5 µM],
COc1cc(C(=O)OCCCN2CCCN(CCCOC(=O)c3cc(OC)c(OC)c(OC)c3)CC2)cc(OC)c1OC,-13.4% [at 42.5 µM],
NCC(=O)O,-1.56% [at 19 µM],
CCOC(=O)C(O)c1ccccc1 (stereo not given),-2.17% [at 42.5 µM],
CN(C)c1ccc(CCO)cc1,1.07%,
CN(C)C(=O)NC1(c2ccccc2)CCN(CC[C@@]2(c3ccc(F)c(F)c3)CN(C(=O)c3ccccc3)CCO2)CC1,-0.526%,
C=C(C)C(=O)OCCO,-6.41%,
CC(C)(O)c1ccc(CNC(=O)c2cccnc2Oc2ccc(F)cc2)cc1,20.7%,
C=CC(=O)OCCOCCOCCOCCOC(=O)C=C,,inactive
COC(=O)c1ccc(I)cc1S(=O)(=O)NC(=O)Nc1nc(C)nc(OC)n1,4.18%,
